Test results published in PubChem BioAssay (NCATS).
Records with an inconclusive call do not appear. Values without a mark were called inactive. Calls of active or inactive are those of the source. Calls follow the shape of the dose curve; as a rule, active = well fitted curve in the direction sought with a large enough effect; inconclusive = small, poorly fitted or top-dose-only effect, or another doubt; inactive = no such curve, though single readings can be large; an effect the other way counts as inactive or inconclusive.

Experiments:
[1] = Quantitative High-Throughput drug screen in 47 multiple myeloma cell lines against the NCATS MIPE library collection: KMS12PE_JCRB cell viability assay (AID 1918972); also: nearly all actives have a fitted effect of over 30% in size; also: potency is read from the fitted curve at half-maximal effect; as to viability: series mostly up to about 46 µM
Summary of the method: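 qHTS of the MIPE 4.0 collection: 500 myeloma cells/well, 48 h drug exposure at 37C in 5% CO2, then CellTiter-Glo for 5 min at room temperature before luminescence reading.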

[2] = Quantitative High-Throughput drug screen in 47 multiple myeloma cell lines against the NCATS MIPE library collection: KMS26_JCRB cell viability assay (AID 1918975); also: nearly all actives have a fitted effect of over 45% in size; also: potency is read from the fitted curve at half-maximal effect
Summary of the method: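 We plated 500 myeloma cells per well, pinned in MIPE 4.0 compounds, and incubated for 48 hours at 37C. ATP was then quantified with CellTiter-Glo, with DMSO and media-only wells defining 100% and 0%.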

[3] = Quantitative High-Throughput drug screen in 47 multiple myeloma cell lines against the NCATS MIPE library collection: NCIH929_DSMZ cell viability assay (AID 1918978); also: nearly all actives have a fitted effect of over 35% in size; also: potency is read from the fitted curve at half-maximal effect
Summary of the method: (§1)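 Viability after 48 h drug exposure was measured as ATP-dependent luminescence. Cells, 500 per well, sat at 37 °C under 5% CO2; DMSO wells set 100%, media-only wells 0%.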

[4] = Quantitative High-Throughput drug screen in 47 multiple myeloma cell lines against the NCATS MIPE library collection: OCIMY1_PLB cell viability assay (AID 1918979); also: series mostly up to about 46 µM; nearly all actives have a fitted effect of over 35% in size
Summary of the method: as §1

[5] = Quantitative High-Throughput drug screen in 47 multiple myeloma cell lines against the NCATS MIPE library collection: MM1S_ATCC cell viability assay (AID 1918980); also: nearly all actives have a fitted effect of over 45% in size; also: potency is read from the fitted curve at half-maximal effect
Summary of the method: as §1

[6] = Quantitative High-Throughput drug screen in 47 multiple myeloma cell lines against the NCATS MIPE library collection: OCIMY5_PLB cell viability assay (AID 1918988); also: nearly all actives have a fitted effect of over 65% in size; also: potency is read from the fitted curve at half-maximal effect
Summary of the method: as §1

[7] = Quantitative High-Throughput drug screen in 47 multiple myeloma cell lines against the NCATS MIPE library collection: OPM1_PLB cell viability assay (AID 1918989); also: nearly all actives have a fitted effect of over 40% in size; also: potency is read from the fitted curve at half-maximal effect
Summary of the method: as §1

[8] = Quantitative High-Throughput drug screen in 47 multiple myeloma cell lines against the NCATS MIPE library collection: XG6_PLB cell viability assay (AID 1919865); also: nearly all actives have a fitted effect of over 40% in size; also: potency is read from the fitted curve at half-maximal effect
Summary of the method: as §1

[9] = Quantitative High-Throughput drug screen in 47 multiple myeloma cell lines against the NCATS MIPE library collection: MOLP8_DSMZ cell viability assay (AID 1918977); also: nearly all actives have a fitted effect of over 45% in size; also: potency is read from the fitted curve at half-maximal effect
Summary of the method: as §1

[10] = Quantitative High-Throughput drug screen in 47 multiple myeloma cell lines against the NCATS MIPE library collection: MM1R_ATCC cell viability assay (AID 1918981); also: nearly all actives have a fitted effect of over 35% in size; also: potency is read from the fitted curve at half-maximal effect
Summary of the method: as §1

[11] = Quantitative High-Throughput drug screen in 47 multiple myeloma cell lines against the NCATS MIPE library collection: KMS28PE_JCRB cell viability assay (AID 1918983); also: nearly all actives have a fitted effect of over 35% in size; also: potency is read from the fitted curve at half-maximal effect
Summary of the method: as §1

[12] = Quantitative High-Throughput drug screen in 47 multiple myeloma cell lines against the NCATS MIPE library collection: KMS34_JCRB cell viability assay (AID 1918985); also: nearly all actives have a fitted effect of over 40% in size; also: potency is read from the fitted curve at half-maximal effect
Summary of the method: as §1

[13] = Quantitative High-Throughput drug screen in 47 multiple myeloma cell lines against the NCATS MIPE library collection: LP1_DSMZ cell viability assay (AID 1918982); also: nearly all actives have a fitted effect of over 35% in size; also: potency is read from the fitted curve at half-maximal effect
Summary of the method: as §1

[14] = Quantitative High-Throughput drug screen in 47 multiple myeloma cell lines against the NCATS MIPE library collection: OCIMY7_PLB cell viability assay (AID 1918987); also: nearly all actives have a fitted effect of over 65% in size; also: potency is read from the fitted curve at half-maximal effect
Summary of the method: as §1

[15] = Quantitative High-Throughput drug screen in 47 multiple myeloma cell lines against the NCATS MIPE library collection: SKMM1_PLB cell viability assay (AID 1919863); conditions: SKMM1 myeloma viability, CellTiter-Glo ATP, 48 h; viability: stronger effect = lower value; also: nearly all actives have a fitted effect of over 35% in size; also: potency is read from the fitted curve at half-maximal effect; as to viability: series mostly up to about 46 µM
Summary of the method: as §1

[16] = Quantitative High-Throughput drug screen in 47 multiple myeloma cell lines against the NCATS MIPE library collection: U266_ATCC cell viability assay (AID 1919864); also: nearly all actives have a fitted effect of over 35% in size; also: potency is read from the fitted curve at half-maximal effect
Summary of the method: as §1

[17] = Quantitative High-Throughput drug screen in 47 multiple myeloma cell lines against the NCATS MIPE library collection: MMM1_PLB cell viability assay (AID 1918976)
Summary of the method: as §1

[18] = Quantitative High-Throughput drug screen in 47 multiple myeloma cell lines against the NCATS MIPE library collection: L363_DSMZ cell viability assay (AID 1918984); also: nearly all actives have a fitted effect of over 40% in size; also: potency is read from the fitted curve at half-maximal effect
Summary of the method: as §1

SMILES: Nc1ncnc2nc(-c3ccc(N4CCOCC4)nc3)cc(-c3cccc(Br)c3)c12
- Potency [1]: inactive
- Potency [2]: inactive
- Potency [3]: 14.8 µM (active)
- Potency [4]: inactive
- Potency [5]: 23.5 µM (active)
- Potency [6]: 16.6 µM (active)
- Potency [7]: 20.9 µM (active)
- Potency [8]: 10.5 µM (active)

SMILES: OC[C@H](Cc1ccccc1)Nc1nc(Oc2ccc3c(c2)CCC3)nc2c1ncn2Cc1ccc(-c2ccccc2)cc1
- Potency [1]: inactive
- Potency [9]: inactive
- Potency [10]: inactive
- Potency [11]: inactive
- Potency [12]: 18.7 µM (active)
- Potency [7]: 11.8 µM (active)

SMILES: CCCS(=O)(=O)Nc1ccc(F)c(C(=O)c2c[nH]c3ncc(Cl)cc23)c1F
- Potency [1]: 16.6 µM (active)
- Potency [2]: inactive
- Potency [4]: inactive
- Potency [5]: inactive
- Potency [13]: inactive
- Potency [12]: inactive
- Potency [14]: 1.32 µM (active)
- Potency [6]: 14.8 µM (active)
- Potency [7]: 18.7 µM (active)
- viability [15]: 122%
- Potency [16]: 11.8 µM (active)
- Potency [8]: 10.5 µM (active)

SMILES: Fc1ccc(Cl)cc1-c1nc(Nc2ccncc2)c2nccnc2n1
- Potency [1]: 0.469 µM (active)
- Potency [3]: 16.6 µM (active)
- Potency [5]: inactive
- Potency [12]: 1.32 µM (active)
- viability [15]: 120%
- Potency [16]: inactive
- Potency [8]: 3.32 µM (active)

SMILES: CCn1c(-c2nonc2N)nc2cnc(Oc3cccc(NC(=O)c4ccc(OCCN5CCOCC5)cc4)c3)cc21
- Potency [1]: 5.9 µM (active)
- Potency [17]: 10.5 µM (active)
- Potency [3]: 9.35 µM (active)
- Potency [5]: 18.7 µM (active)
- Potency [10]: 16.6 µM (active)
- Potency [13]: 14.8 µM (active)
- Potency [18]: 8.33 µM (active)
- Potency [14]: 2.35 µM (active)
- Potency [7]: 16.6 µM (active)
- Potency [8]: 20.9 µM (active)

SMILES: O=C1CCC(N2C(=O)c3ccccc3C2=O)C(=O)N1 (centres undefined)
- Potency [1]: inactive
- Potency [17]: 2.96 µM (active)
- Potency [3]: inactive
- Potency [4]: inactive
- Potency [13]: inactive
- Potency [7]: inactive
- Potency [15]: 23.5 µM (active)
- Potency [16]: 18.7 µM (active)
- Potency [8]: inactive

SMILES: COCC(=O)NCC=Cc1ccc2ncnc(Nc3ccc(Oc4ccc(C)nc4)c(C)c3)c2c1
- Potency [1]: 16.6 µM (active)
- Potency [3]: 20.9 µM (active)
- Potency [5]: 26.4 µM (active)
- Potency [7]: 18.7 µM (active)
- Potency [8]: 16.6 µM (active)

SMILES: C[C@@H]1CN(Cc2ccc(F)cc2)[C@@H](C)CN1C(=O)c1cc2c(C(=O)C(=O)N(C)C)cn(C)c2cc1Cl
- Potency [1]: 20.9 µM (active)
- Potency [2]: 18.7 µM (active)
- Potency [4]: inactive
- Potency [5]: 10.5 µM (active)
- Potency [14]: 14.8 µM (active)
- Potency [7]: 29.6 µM (active)

SMILES: Cc1ccnc(NS(=O)(=O)c2ccc(NC(=O)Nc3ccc(S(=O)(=O)Nc4nccc(C)n4)cc3)cc2)n1
- Potency [1]: 20.9 µM (active)
- Potency [3]: inactive
- Potency [4]: inactive
- Potency [5]: inactive
- Potency [10]: inactive
- Potency [11]: inactive
- Potency [12]: inactive
- Potency [7]: 18.7 µM (active)
- Potency [8]: 4.18 µM (active)

SMILES: O=C1CCc2cc(OCCCCc3nnnn3C3CCCCC3)ccc2N1
- Potency [1]: inactive
- Potency [2]: inactive
- Potency [4]: inactive
- Potency [10]: inactive
- Potency [13]: inactive
- Potency [11]: inactive
- Potency [16]: inactive

SMILES: CCC(C)(C)C(=O)O[C@H]1C[C@@H](C)C=C2C=C[C@H](C)[C@H](CC[C@@H]3C[C@@H](O)CC(=O)O3)[C@H]21
- Potency [1]: 5.9 µM (active)
- Potency [9]: 13.2 µM (active)
- Potency [3]: 13.2 µM (active)
- Potency [4]: inactive
- Potency [5]: 16.6 µM (active)
- Potency [6]: 18.7 µM (active)
- Potency [7]: 8.33 µM (active)
- Potency [15]: 18.7 µM (active)
- Potency [8]: 18.7 µM (active)

SMILES: CNCc1ccc(-c2[nH]c3cc(F)cc4c3c2CCNC4=O)cc1
- Potency [1]: inactive
- Potency [3]: inactive
- Potency [4]: inactive
- Potency [10]: inactive
- Potency [13]: inactive
- Potency [11]: inactive
- Potency [12]: inactive
- Potency [6]: inactive
- Potency [7]: inactive

SMILES: Clc1ccc(Nc2nnc(Cc3ccncc3)c3ccccc23)cc1
- Potency [1]: inactive
- Potency [3]: 11.8 µM (active)
- Potency [4]: inactive
- Potency [5]: 18.7 µM (active)
- Potency [13]: 11.8 µM (active)
- Potency [11]: 20.9 µM (active)
- Potency [18]: inactive
- Potency [14]: 3.32 µM (active)
- Potency [6]: 6.62 µM (active)
- Potency [8]: 2.09 µM (active)

SMILES: NC(=O)C1CCCc2c1[nH]c1ccc(Cl)cc21 (centres undefined)
- Potency [1]: 14.8 µM (active)
- Potency [3]: inactive
- Potency [4]: inactive
- Potency [10]: 14.8 µM (active)
- Potency [13]: inactive
- Potency [11]: inactive
- Potency [7]: 4.69 µM (active)
- viability [15]: 110%
- Potency [8]: 20.9 µM (active)

SMILES: NC[C@H](O)c1ccc(O)c(O)c1
- Potency [1]: inactive
- Potency [17]: 23.5 µM (active)
- Potency [3]: inactive
- Potency [4]: inactive
- Potency [5]: 23.5 µM (active)
- Potency [10]: 5.9 µM (active)
- Potency [13]: inactive
- Potency [11]: 18.7 µM (active)
- Potency [12]: inactive
- Potency [6]: 1.32 µM (active)
- Potency [16]: inactive
- Potency [8]: inactive

SMILES: COCCNCCCn1c(C(=O)CF)c(-c2ccc(C)cc2)c2c(N)ncnc21
- Potency [1]: inactive
- Potency [2]: inactive
- Potency [3]: inactive
- Potency [4]: inactive
- Potency [10]: 2.64 µM (active)
- Potency [13]: 7.43 µM (active)
- Potency [11]: inactive
- Potency [12]: 16.6 µM (active)
- Potency [16]: inactive

SMILES: Cc1cc(-c2ccc(CC(=O)Nc3ccc(-c4cccnc4)cc3)cc2)ccn1
- Potency [1]: 14.8 µM (active)
- Potency [17]: 20.9 µM (active)
- Potency [9]: inactive
- Potency [3]: 23.5 µM (active)
- Potency [5]: inactive
- Potency [10]: inactive
- Potency [11]: 13.2 µM (active)
- Potency [6]: 16.6 µM (active)
- Potency [7]: 20.9 µM (active)

SMILES: Cc1[nH]c(=O)c(C#N)cc1-c1ccc2nccn2c1
- Potency [1]: inactive
- Potency [2]: inactive
- Potency [3]: inactive
- Potency [11]: inactive
- Potency [14]: inactive
- Potency [7]: inactive
- Potency [16]: inactive
- Potency [8]: inactive
